Assay results reported in PubChem BioAssay (NCI).
This is part of a sample that, as a whole, favours compounds with a hit. Of some 79,000 tested, about 15% had one in any assay. Activity calls are given as the source filed them. No stated cut-off is given here; in the data, active means growth inhibition above about 70%; inactive means the rest.

How the values were obtained:
[1] = NCI Yeast Anticancer Drug Screen. Data for the rad50 strain (AID 155);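 further: 0% = growth of vehicle-only cultures of the same strain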; settings: S. cerevisiae rad50 strain growth inhibition, hits give high values
Method in brief: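 A DNA repair-deficient yeast mutant serves as the test organism; compound-induced growth inhibition is calculated against vehicle-treated cells.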

[2] = NCI Yeast Anticancer Drug Screen. Data for the mec2-1 strain (AID 157); settings: S. cerevisiae mec2-1 strain, hits give high values
Method in brief: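 Cells of the genetically defined mec2-1 yeast strain are incubated with test compound. Inhibition of growth is calculated against vehicle-treated controls.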

[3] = NCI Yeast Anticancer Drug Screen. Data for the sgs1 mgt1 strain (AID 161);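 further: 0% = growth of cultures given vehicle only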; settings: S. cerevisiae sgs1 mgt1 strain, hits give high values
Method in brief: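 Read-out: growth inhibition vs vehicle controls. Cells: mutant yeast strain deficient in DNA damage repair.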

[4] = NCI Yeast Anticancer Drug Screen. Data for the cln2 rad14 strain (AID 165);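 further: 0% = growth equal to vehicle treated cultures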; settings: S. cerevisiae cln2 rad14 strain, hits give high values
Method in brief: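 The screen exposed genetically defined yeast (cln2 rad14) to test compounds and scored growth inhibition relative to vehicle-treated controls.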

[5] = NCI Yeast Anticancer Drug Screen. Data for the bub3 strain (AID 167); settings: S. cerevisiae bub3 mutant strain, hits give high values
Method in brief: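 Inhibition values come from growth of compound-treated mutant yeast normalised to vehicle-treated controls.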

[6] = NCI Yeast Anticancer Drug Screen. Data for the mlh1 rad18 strain (AID 175); settings: S. cerevisiae mlh1 rad18 strain growth inhibition, hits give high values
Method in brief: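 Compound-treated yeast growth, normalised to vehicle controls. Strain bears defined DNA repair mutations.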

[7] = at 5.0 µM (retest, dose inferred, filed as 0.5)
[8] = at 50.0 µM (retest, dose inferred, filed as 5.0)

Measured: growth inhibition

CCC[CH2][Sn]1([CH2]CCC)[O]CC([CH2][Sn]([c]2ccccc2)([c]2ccccc2)[c]2ccccc2)[O]1 (stereo not given)
active: [1]; [7] 100% | [1]; [8] 100% | [1]; at 50.0 µM 90.3% | [2]; [7] 97% | [2]; [8] 97% | [2]; at 50.0 µM 91.7% | [3]; [7] 99% | [3]; [8] 99% | [3]; at 50.0 µM 90.8% | [4]; [7] 99% | [4]; [8] 99% | [4]; at 50.0 µM 91.7% | [5]; [7] 97% | [5]; [8] 97% | [5]; at 50.0 µM 91.3% | [6]; [7] 98% | [6]; [8] 98% | [6]; at 50.0 µM 89%

CC(C)(CN1CCCCC1)C(=O)CC(SCCS(=O)(=O)O)c1ccc(Cl)c(Cl)c1 (stereo not given)
inactive: [1]; [7] 62% | [2]; [7] 33% | [3]; [7] 33% | [4]; [7] 38% | [5]; [7] 58% | [6]; [7] 41%
active: [1]; [8] 97% | [1]; at 50.0 µM 95.8% | [2]; [8] 97% | [2]; at 50.0 µM 94% | [3]; [8] 95% | [3]; at 50.0 µM 97.4% | [4]; [8] 98% | [4]; at 50.0 µM 88.2% | [5]; [8] 99% | [5]; at 50.0 µM 98% | [6]; [8] 97% | [6]; at 50.0 µM 97%

COC(=O)C(=O)N(c1cc(C)ccc1C)c1cc(C)ccc1C
active: [1]; [8] 85% | [1]; at 50.0 µM 96.2% | [2]; [8] 73% | [2]; at 50.0 µM 95.3% | [3]; at 50.0 µM 95% | [5]; at 50.0 µM 94.3% | [6]; [8] 81% | [6]; at 50.0 µM 92.7%
inactive: [1]; [7] -1% | [2]; [7] 1% | [3]; [7] 0% | [3]; [8] 57% | [4]; [7] 6% | [4]; [8] 26% | [4]; at 50.0 µM 63.1% | [5]; [7] 3% | [5]; [8] 59% | [6]; [7] -3%

CC[n+]1ccc(Nc2ccc(NC(=O)c3ccc(C(=O)Nc4ccc(Nc5cc[n+](CC)c(N)n5)cc4)cc3)cc2)nc1N
active: [1]; [8] 98% | [1]; at 50.0 µM 98.2% | [2]; [8] 99% | [2]; at 50.0 µM 98.9% | [3]; [8] 99% | [3]; at 50.0 µM 99% | [4]; [8] 98% | [4]; at 50.0 µM 97.3% | [5]; [8] 96% | [5]; at 50.0 µM 98% | [6]; [8] 99% | [6]; at 50.0 µM 98.3%
inactive: [1]; [7] 24% | [2]; [7] 30% | [3]; [7] 26% | [4]; [7] -3% | [5]; [7] 28% | [6]; [7] 50%

CC(=O)Oc1ccccc1C(=O)/C=C/c1ccccc1
active: [1]; [8] 82% | [2]; [8] 89% | [3]; [8] 93% | [5]; [8] 90% | [6]; [8] 98%
inactive: [1]; [7] 3% | [1]; at 50.0 µM -11.2% | [2]; [7] 7% | [2]; at 50.0 µM 17.4% | [3]; [7] 4% | [3]; at 50.0 µM 11.6% | [4]; [7] 0% | [4]; [8] 40% | [4]; at 50.0 µM -17.3% | [5]; [7] -1% | [5]; at 50.0 µM 61% | [6]; [7] -1% | [6]; at 50.0 µM 9.75%
